This is a sample that favours compounds with a hit; in the whole collection about 21% have one here.
Pf growth 48h: inhibits P. falciparum growth in the first generation, 48 h | Potency, µM (titrated, usually from 28.7 µM), inactives show top-dose activity change, negative = inhibition, usual class: inhibitors | 310,000 compounds, 5.9% hits | P. falciparum luciferase growth in erythrocytes, 48 h; note: potency is the fitted concentration of half-maximal effect; % is set by controls: 0 for no effect and ±100 for the full control effect
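Here the parasites carry a stable luciferase gene and grow inside erythrocytes in Albumax-based RPMI medium with compound for one erythrocytic cycle. Activity is scored as loss of luminescent signal.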
Pf growth 96h: P. falciparum growth inhibition at 96 hour, primary screen for plastid delayed-death inhibitors; P. falciparum luciferase reporter growth, 96 h; Potency, µM (doses to about 28.7 µM), for inactives: at the highest dose activity change, negative = inhibition, hits mostly inhibitors; 320,000 compounds, 6.9% hits; note: potency is the fitted concentration of half-maximal effect; % is set by controls: 0 for no effect and ±100 for the full control effect
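96 h incubation, 37 C, 5% CO2, of luciferase-reporter P. falciparum-infected RBCs (2% hematocrit, 0.05% parasitemia final) with test compounds; endpoint luminescence.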
NS1 function inh: blocks influenza NS1 protein function; Potency, µM (doses to about 46.1 µM), without a hit: top-dose activity, positive = more growth; 270,000 compounds, 0.4% hits; AID 2326; calls by dose curve; note: potency is the fitted concentration of half-maximal effect; actives are rising curves; nearly all actives have a fitted effect of over 50% in size
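A cell-based growth assay was used: compounds that relieve NS1-induced slow growth of budding yeast raise OD600. Assay medium was yeast nitrogen base with ammonium sulphate and -URA supplement, pH 6.0, with 2% galactose.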
Shiga inhibitor: inhibitors of Shiga toxin in Vero cells. inhibition, % at 38.7 µM. Vero cells, Shiga toxin protein synthesis inhibition reporter. 290,000 compounds, 9.2% hits; in the data active = inhibition mostly above about 28%, no sharp cut-off; inactive = mostly below about 43%; note: 0% is about no effect
CHX counter: counter-screen hit for Shiga toxin inhibitors, cycloheximide; cell reporter, cycloheximide protein synthesis inhibition counterscreen; AID 2314; max response, %; 300,000 compounds, 12% hits; in the data active = max response mostly above about 13%, no sharp cut-off; inactive = mostly below about 14%; note: read at 38.3 µM for the half of the compounds with a filed dose; 0% is about no effect
Sm TGR inh: inhibitors of Schistosoma mansoni thioredoxin glutathione reductase; Q962Y6; purified TGR, DTNB reduction, TNB absorbance 405 nm; Potency, µM (titrated, usually from 114 µM), without a hit: at the top dose activity change, negative = inhibition, most hits filed as inhibitors; 360,000 compounds, 3% hits; note: potency is the fitted concentration of half-maximal effect; % is set by controls: 0 for no effect and ±100 for the full control effect; nearly all actives have a fitted effect of over 60% in size
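TGR 20 nM + NADPH 100 uM (dispensed conc.), cpd preinc 15 min RT; start with NADPH (500 uM addition) then DTNB (15 mM addition). Kinetic TNB absorbance, 405 nm filter. Four-parameter Hill fit across titration.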
* = called active by the depositor; ? = inconclusive; / = no result given; + = active, no number; [ ] = dose if it differs, or a comment. Unless noted, calls come from the whole dose curve; as a rule, active = well fitted curve in the direction sought with a large enough effect; inconclusive = small, poorly fitted or top-dose-only effect, or another doubt; inactive = no such curve, though single readings can be large; an effect the other way counts as inactive or inconclusive.

SMILES	Pf growth 48h	Pf growth 96h	NS1 function inh	Shiga inhibitor	CHX counter	Sm TGR inh
CSc1ccc(C(=O)NCC(c2ccco2)N(C)C)cc1[N+](=O)[O-] (stereo unspecified)	6%	-2%	-13%	-3	9	-10%
COc1cccc(N2CCN(C(=O)Cn3cnc4onc(-c5ccc(F)cc5)c4c3=O)CC2)c1	/	/	/	/	/	0%
CCOC(=O)c1cnc2ccc(C)cc2c1Sc1ccc(F)cc1	?	?	6%	67*	43*	-33%
O=C(NCCC1=CCCCC1)c1ccc([N+](=O)[O-])cc1	126%	-2%	-13%	131*	75*	-7%
Cc1ccc(N=Cc2c(O)n(C)c(=O)n(C)c2=O)cc1	19%	-10%	10%	20	6	4%
CC(C)CCNC(=O)C(=O)Nc1c2c(nn1-c1ccccc1)CS(=O)(=O)C2	/	/	/	/	/	-2%
C/C(CC(=O)Nc1cccc(Cl)c1Cl)=N\NC(=O)C(=O)N1CCCC1	35%	19%	0%	21	8	-1%
CC(C)=C(NC(=O)c1ccccc1)C(=O)N/N=C/c1ccc(O)cc1	48%	?	5%	-2	31*	-12%
c1cncc(CNCc2cccnc2)c1	/	/	3%	/	/	/
Fc1cccc(/C=N/Nc2nncc3ccccc23)c1	/	261%	-8%	85*	57*	?
c1ccc(CSc2ccc(-c3ccccn3)nn2)nc1	105%	-79%	/	98*	48*	-1%
Cc1c(C(=O)NCCc2ccccc2)oc2ccc(S(=O)(=O)N3CCOCC3)cc12	?	-3%	-48%	15	15*	6%
Cc1ccc(NC(=O)Cn2cc([N+](=O)[O-])nc2C)cc1C	1%	69%	7%	-4	-2	1%
O=C(Nc1cccnc1)c1cnn2c(C(F)F)cc(C3CC3)nc12	8%	/	-41%	15	-1	8%
CCN(CC)c1ccc(NC(=S)NCC2CCCO2)cc1 (stereo unspecified)	-21%	?	-4%	101*	28*	?
COc1ccc(NC(=O)c2oc3c(c2C)-c2nn(Cc4c(F)cccc4Cl)cc2CC3)c(OC)c1	/	/	/	/	/	3%
CN1CCN(C(=O)c2ccc3c(c2)N(Cc2ccc(F)cc2)C(=O)c2ccccc2S3(=O)=O)CC1	/	/	/	/	/	-2%
COc1cc(/C=N/NC(=O)C2C3CCCCC32C)cc(Br)c1O (stereo unspecified)	?	?	12%	3	0	-18%
CC1(C)Nc2ccccc2C(=O)N1c1ccccc1	-13%	-22%	-12%	/	19*	0%
CC(NC(=O)CCCc1nnc2n(C)c(=O)c3sccc3n12)c1ccccc1 (stereo unspecified)	15%	13µM*	6%	-2	1	1%
Cn1cccc1/C=N/NC(=O)c1sc2cc(Cl)ccc2c1Cl	7%	2.3µM*	12%	16	0	-18%
Cc1ccc2c(CN(C)Cc3cccc(Cl)c3)cc(=O)oc2c1C	-8%[0.00184 µM]	-4%	-31%	33	6.4*	0%
CC(=O)c1cccc(S(=O)(=O)N2CCn3cccc3C2C)c1 (stereo unspecified)	?	-22%	/	/	/	32µM*
CN(C)c1ccc(N=Cc2nc(-c3ccccc3)oc2OC(=O)c2cccc(Br)c2)cc1	320%	385%	4%	+	40*	-5%
COc1ccc(CCNC(=O)Cn2nnc(-c3ccc(N(C)C)cc3)n2)cc1OC	24%	4.1µM*	6%	29	16	-1%
SMILES	Pf growth 48h	Pf growth 96h	NS1 function inh	Shiga inhibitor	CHX counter	Sm TGR inh
CCOC(=O)c1ccc2c(c1)[C@@H]1C=CC[C@@H]1[C@H](c1cccc(OC)c1OC)N2	/	/	/	/	/	0%
COc1ccc(CNC(=O)c2ccc(NC(=O)N3CCSc4ccccc43)cc2)cc1	/	/	/	/	/	9%
CCOc1ccccc1NC(=O)CCCNC(=O)c1ccc(Cl)cc1	0%	-20%	-5%	31	-3	0%
O[C@H]1COC2C1OC[C@@H]2O (stereo partly specified)	1%	-12%	-2%	-6	-1	-12%
Cc1ccc(OCc2cc(C(=O)N3CCC(C(O)C(C)C)CC3)no2)cc1C (stereo unspecified)	-7%	?	-12%	52*	24*	10%
O=C(NCc1ccco1)c1cc(C(=O)C2CC2)c[nH]1	51%	45%	20%	-9	4	11%
Cc1ccnc(N=Cc2c(O)ccc3oc4c(c23)CCCC4)c1	8%	31%	-7%	8	26*	-20%
